Only some compounds are listed: those with a hit (about 11% of all), similar ones and a draw of the others.
PNC assembly inh: inhibitors of perinucleolar compartment assembly; activity change (PNC), negative = inhibition, % at 10 µM; PC3M PTB-GFP, PNC prevalence imaging, 16 h; active compounds read low; 140,000 tested, 3.1% active;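 active = readout at or below -70, meaning at least 70% loss of cells showing the perinucleolar compartment, a nuclear body marking cancer cells; inconclusive = readout between -30 and a set limit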;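 note: plate controls were DMSO wells for no effect and camptothecin positive control wells for full effect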
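PC3M cells stably expressing PTB-GFP, 750–1000 cells/well, treated 16 h at 37 °C with compound (23 nl of library stock), in duplicate. After paraformaldehyde fixation and Hoechst stain, imaged at 20x; PNC prevalence scored by image analysis.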
KDM4E inh: inhibitors of human JMJD2E histone demethylase; Potency, µM (highest dose often 57.1 µM), for inactives: at the top dose activity change, negative = inhibition, most hits filed as inhibitors; 230,000 tested, 1.6% active; JMJD2E catalytic domain, FDH-coupled NADH fluorescence (FDH is formaldehyde dehydrogenase); B2RXH2;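 note: potency is the fitted concentration of half-maximal effect; 0% = wells with enzyme and -100% = buffer wells without enzyme; nearly all actives have a fitted effect of over 50% in size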
Target sequence (B2RXH2 1-337 limits assumed): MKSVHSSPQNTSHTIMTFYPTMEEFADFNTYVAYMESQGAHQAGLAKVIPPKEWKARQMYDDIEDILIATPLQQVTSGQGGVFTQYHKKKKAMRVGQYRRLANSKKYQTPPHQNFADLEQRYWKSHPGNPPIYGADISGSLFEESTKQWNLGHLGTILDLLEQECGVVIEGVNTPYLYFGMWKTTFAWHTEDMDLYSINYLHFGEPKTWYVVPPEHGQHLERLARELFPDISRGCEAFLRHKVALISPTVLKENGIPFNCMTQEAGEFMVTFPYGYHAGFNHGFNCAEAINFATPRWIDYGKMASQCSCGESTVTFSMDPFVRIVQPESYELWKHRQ
ALDH1A1 inh: inhibitors of human aldehyde dehydrogenase 1A1. Purified ALDH1A1, NADH fluorescence, propionaldehyde substrate. AID 1030. 220,000 tested, 7.3% active. Potency, µM (doses to about 75.3 µM), without a hit: top-dose activity, negative = inhibition, usual class: inhibitors;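 note: potency is the fitted concentration of half-maximal effect; plate controls were no enzyme wells and a reference inhibitor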
HPGD inh: blocks human HPGD enzyme activity; P15428; purified HPGD, NADH fluorescence kinetic, PGE2 substrate; Potency, µM, for inactives: at the highest dose activity change, negative = inhibition, actives largely listed as inhibitors; 150,000 tested, 4.3% active; AID 894; note: potency is the fitted concentration of half-maximal effect
Target sequence (P15428 whole entry, looked up): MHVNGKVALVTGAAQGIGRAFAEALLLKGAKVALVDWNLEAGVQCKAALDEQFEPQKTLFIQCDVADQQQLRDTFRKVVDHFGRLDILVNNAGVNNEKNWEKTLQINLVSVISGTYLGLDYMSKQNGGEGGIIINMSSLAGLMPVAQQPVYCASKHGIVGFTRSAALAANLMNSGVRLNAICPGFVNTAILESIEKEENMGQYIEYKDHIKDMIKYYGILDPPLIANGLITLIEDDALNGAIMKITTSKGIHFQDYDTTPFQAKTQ
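NADH formation kinetics: reaction with 30 uM PGE2 and 1 mM NAD+ (final), 20 nM enzyme, Tris-HCl pH 8 with Tween 20, after 15 min compound preincubation at room temperature. Fluorescence change, last versus first of five reads.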
* = called active by the depositor; ? = inconclusive; . = no result given; ! = a repeat was not active; [ ] = dose if it differs, or a comment. Unless noted, calls come from the whole dose curve; as a rule, active = well fitted inhibition curve with a large enough effect (not every such curve was filed as active); inconclusive = small, poorly fitted or top-dose-only effect, or another doubt; inactive = no such curve, though single readings can be large or run the other way. Unless noted, % is set by controls: 0 for no effect and ±100 for the full control effect.

SMILES | PNC assembly inh | KDM4E inh | ALDH1A1 inh | HPGD inh
N#CC1=C(N)OC2=C(C(=O)CC(c3ccccc3)C2)C1c1ccc2c(c1)OCO2 (stereo unspecified) | 35 | -2% | 11µM* | 28µM*
COc1ccc(OC)c(S(=O)(=O)N2CCN(c3c(C)cccc3C)CC2)c1 | 0 | -7% | 14µM* | -5%
Cc1cc(/C=C2/NC(=O)NC2=O)c(C)n1-c1sc2c(c1C#N)CCCC2 | ? | ? | 13µM* | 18µM*
Fc1ccccc1Nc1nc2c(s1)CCc1ccccc1-2 | -23 | 3% | 5% | 22µM*
Cc1nc(SCC(=O)c2ccc(Cl)s2)c2oc3ccccc3c2n1 | -25 | 6% | ? | 2.2µM*
CCOc1cc(NC(=O)c2ccccn2)c(OCC)cc1NC(=O)c1ccccc1 | . | 6% | 0% | .
CC1=CC2(O)OCCN(CCO)C2=CC1=O (stereo unspecified) | -21 | 25µM* | -3% | -3%
CCOC(=O)N1CCN(C(=O)COc2cc(C)c(Cl)c(C)c2)CC1 | . | -7% | 5% | .
Cc1cc(N2CCCC2=O)cc(C)c1S(=O)(=O)NCCOc1ccc(C(C)(C)C)cc1 | -10 | 7% | -1% | -4%
CCOc1ccc(OCC)c(C2C(C#N)=C(N)N(c3cccnc3)C3=C2C(=O)CC(C)(C)C3)c1 (stereo unspecified) | -17 | ? | 3.5µM* | -20%
CCn1c(-c2cccs2)nc2ccccc21 | -22 | ? | ? | ?
O=C(CSc1cnc2ccccc2n1)c1ccc(F)cc1 | 57 | -11% | 25µM* | -28%
Cc1ccc(C)n1-c1sc2c(c1C#N)CCC(C)C2 (stereo unspecified) | -9 | 4% | 25µM* | -26%
COC(=O)C1=C(C(=O)OC)[C@@H]2Nc3ccccc3[C@@]23C[C@@H](C(=O)OC)N(S(=O)(=O)c2cccs2)C3=N1 | . | 8%[11.4 µM] | 17%[13.5 µM] | 1%
c1ccc(-c2nc(NCc3cccnc3)c3ccccc3n2)cc1 | 1 | -4% | ? | -4%
Cc1sc2ncnc(NCC3(N4CCOCC4)CCCCC3)c2c1C | 7 | 4% | 8% | -20%
CCC1=C(OC(=O)N(CC)CC)N2C(=O)OC(=NCCOC)[C@]2(Cc2ccccc2)[C@H]2C1=CC[C@H]1C(=O)N(CC(=O)OC)C(=O)[C@H]12 | . | -15% | 9% | -3%
Cn1c2ccccc2c2c(C(=O)N3CCN(c4ccccc4)CC3)cn(C3CCCC3)c(=O)c21 | -113* | 5% | ? | ?
COc1cccc(C(=O)NCCOc2cc(C)cc(C)c2)c1 | 49 | -7% | 16µM* | -9%
CCN1CCN(c2nc(C)nc3c2sc(=S)n3C)CC1 | -10 | 0% | ? | 10µM*
[Cu].[NH-][C@H](CC(=O)O)C(=O)O.[NH-][C@H](CC(=O)O)C(=O)O | . | . | 1%[13.5 µM] | -7%
CC1(OC(=O)CCc2ccccc2)C(=O)C=C2C=C(c3ccc(C#N)cc3)N(C3CCCCC3)C=C2C1=O (stereo unspecified) | . | 28µM*! | 4%[13.5 µM] | 0%
COc1ccc(N=Cc2[nH]c3ccccc3c2O)cc1 | . | ? | 13µM* | .
CCC1=C2CC[C@H]3C(=O)N(CC)C(=O)[C@H]3[C@H]2[C@@]2(Cc3ccccc3)C(=O)N(CCOC)C(=O)N2C1=O | . | 9% | -2% | 1%
CCCCc1ccc(N/C(N)=N/c2nc(C)cc(C)n2)cc1 | . | -5% | . | .
SMILES | PNC assembly inh | KDM4E inh | ALDH1A1 inh | HPGD inh
CC1(C)Cc2cccc(OCC(=O)OCC(=O)Nc3cccc(S(N)(=O)=O)c3)c2O1 | . | 0% | . | .
N#CCCn1cc(/C=N/NC(N)=S)c(-c2ccc(-c3ccccc3)cc2)n1 | . | -9% | -12% | .
O=C(N/N=C/c1cn(Cc2ccccc2)c2ccccc12)c1cccnc1 | -26 | -18% | 14µM* | -19%
Nc1ccc(N2CCOCC2)cc1C(F)(F)F | . | -29% | 7% | .
c1ccc(-c2nc(CSc3nnnn3-c3ccccc3)cs2)cc1 | ? | -24% | 14µM* | -8%
O=C1C(NS(=O)(=O)c2cccs2)=C(N2CCN(c3cccc(Cl)c3)CC2)C(=O)c2ccccc21 | -12 | -17% | 3.2µM* | -14%
COCCn1nnnc1CN(CCc1ccc(OC)c(OC)c1)Cc1cc2ccc(C)cc2[nH]c1=O | 19 | ? | 11µM* | -14%
O=C(O)CCC[C@H](O)\C=C/C=C/C=C/[C@H](O)C/C=C\CCCCCO | . | 2% | -14% | 0%
CC(C)(C)SCCNC(=O)c1ccccc1 | -18 | 17% | -2% | -17%
Cc1cccc(NC(=O)Cn2nnc3ccccc32)c1 | . | -1% | 1% | .
Cn1c(=O)c([N+](=O)[O-])c(NCc2ccccc2Cl)c2ccccc21 | . | 0% | . | .
COC(=O)C1=C(O)/C(=C\c2ccc(CNS(=O)(=O)c3ccccc3)o2)N=C1C | 28 | 0% | 32µM* | -23%
COC(=O)c1cccnc1 | . | . | ? | -8%
O=[N+]([O-])c1c(C(Cl)Cl)nn(-c2ccc(Cl)cc2)c1N1CCCCC1 | -113* | -1% | 2% | -3%
O=C(Nc1ccc(CCC(=O)N2CCCC2)cc1)c1ncn[nH]1 | 28 | -5% | 9% | 28µM*
CC(C)(CCC(C)(C)c1ccccc1)c1ccccc1 | . | . | 11%[13.5 µM] | -2%
Cc1ccccc1Br | . | . | ? | -3%
CCN1C(=O)/C(=C/C=C2/CCCN2C)OC1=S | . | 11µM* | 2.8µM* | .
O=C(Cn1c(=O)n(Cc2ccccc2)c(=O)c2ccccc21)NCc1ccco1 | ? | 3% | -6% | -10%
S=C(Nc1ccc(Br)cc1Cl)Nn1cnnc1 | . | 0% | 7.9µM* | .
CCCCNC(=O)c1onc(CSc2cc(C)ccc2C)c1C(=O)O | 23 | -4% | 4% | -20%
Cc1sc(N)c(C(=O)c2cccc(C(F)(F)F)c2)c1C | . | -29% | ? | -22%
COc1cc(OC)cc(C(=O)Nn2cc(C(=O)Nc3c(F)cccc3F)c3ccccc3c2=O)c1 | -113* | -9% | 11% | -5%
O=C(CON1C(=O)c2ccccc2C1=O)c1ccccc1 | . | . | ? | -5%
N#C/C(=C\Nc1ccccn1)C(=O)c1ccco1 | . | . | -2%[13.5 µM] | -21%
SMILES | PNC assembly inh | KDM4E inh | ALDH1A1 inh | HPGD inh
CCNC(=O)[C@H]1O[C@@H](n2cnc3c(N)nc(NCCc4ccc(CCC(=O)O)cc4)nc32)[C@H](O)[C@H]1O | . | ? | -10% | -22%
Cc1ccccc1OCC(=O)Nc1ccc(Cc2ccncc2)cc1 | ? | 10% | ? | 18µM*
Cc1cccc(NC(=O)CSc2nc3ccc(N4C(=O)c5ccccc5C4=O)cc3s2)c1C | 2 | 9% | ? | -15%
COCCNc1ccnc(-c2c(C)noc2C)n1 | . | 15% | 12% | -5%
Cc1nn(C)c(C)c1S(=O)(=O)N(CC(=O)N1CCc2ccccc21)c1ccc(C(C)C)cc1 | 9 | 6% | 12% | -1%
CCCCc1nc2c(c3c1C[C@H](C)OC3)CN(S(=O)(=O)c1c(C)noc1C)CC2 | . | -23%[11.4 µM] | -9%[13.5 µM] | -9%
C/C(=N\[N+](C)(C)C)c1ccc(C)c(C)c1 | . | . | -5%[13.5 µM] | -1%
C[C@@]1(C(NC(=O)c2ccccc2)c2ccc(-c3ccccc3)cc2)C[C@H]1C1CCCCC1 (stereo partly specified) | . | 2% | 6% | -3%
CCN1CCCC1CN(Cc1cc2ccc(C)cc2[nH]c1=O)C(=S)Nc1ccc(OC)cc1OC (stereo unspecified) | -24 | 1% | 20µM* | -16%
NC(=O)c1cc([N+](=O)[O-])ccc1NCCN1C(=O)c2ccccc2C1=O | . | -9% | ? | .
COc1ccc(C2=CC(c3ccc(F)cc3)n3nnnc3N2)cc1 (stereo unspecified) | -6 | ? | -11% | -14%
O=C(CSC1=NC(=O)C(c2ccccc2)C(=O)N1)Nc1ccccc1Cl (stereo unspecified) | ? | 1% | 20µM* | -9%
N[C@@H](Cn1cc(F)c(=O)[nH]c1=O)C(=O)O | . | ? | -5% | -8%

High-throughput results (PubChem)
